Experimental data as given in ChEMBL document CHEMBL3988442, “University of Dundee, Small-Polar-MMV Screening Library” (2021).
For some of these results: Entries with a potency or affinity are not part of this list.

Experiments:
Design in all cases: scale not given: direction of the effect not stated beside the values
[1] = biological target: Protein translocase subunit SecA (Escherichia coli (strain K12)) (UniProt P10408); assay: Assay to Identify E. coli SecA ATPase Inhibitors; assay type: functional; conditions: 30 µM
Sequence of Protein translocase subunit SecA (Escherichia coli (strain K12)) (P10408 whole entry): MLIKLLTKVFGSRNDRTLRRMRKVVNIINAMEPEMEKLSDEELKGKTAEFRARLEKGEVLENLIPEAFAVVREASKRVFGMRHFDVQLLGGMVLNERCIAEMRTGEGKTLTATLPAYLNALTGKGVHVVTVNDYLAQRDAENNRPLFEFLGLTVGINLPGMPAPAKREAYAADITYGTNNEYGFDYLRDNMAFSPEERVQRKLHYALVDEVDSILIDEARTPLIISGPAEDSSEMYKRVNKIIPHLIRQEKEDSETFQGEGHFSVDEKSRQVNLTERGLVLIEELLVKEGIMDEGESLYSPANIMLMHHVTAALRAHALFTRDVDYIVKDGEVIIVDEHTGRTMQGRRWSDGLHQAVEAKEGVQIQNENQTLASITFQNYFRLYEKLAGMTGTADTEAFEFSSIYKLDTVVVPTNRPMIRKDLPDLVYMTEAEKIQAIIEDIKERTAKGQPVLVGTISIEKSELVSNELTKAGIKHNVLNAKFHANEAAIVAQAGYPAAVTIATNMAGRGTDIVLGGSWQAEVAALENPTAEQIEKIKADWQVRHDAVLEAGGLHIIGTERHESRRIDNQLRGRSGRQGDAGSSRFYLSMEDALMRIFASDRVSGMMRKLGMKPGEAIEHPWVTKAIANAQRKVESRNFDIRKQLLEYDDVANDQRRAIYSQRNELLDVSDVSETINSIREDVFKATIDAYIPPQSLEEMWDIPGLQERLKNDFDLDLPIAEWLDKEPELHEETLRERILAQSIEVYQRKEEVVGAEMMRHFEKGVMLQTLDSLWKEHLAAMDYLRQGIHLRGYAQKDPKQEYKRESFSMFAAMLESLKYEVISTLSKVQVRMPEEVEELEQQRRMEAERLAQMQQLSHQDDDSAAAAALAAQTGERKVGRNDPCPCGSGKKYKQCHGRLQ

[2] = biological target: T1, Ubiquitin-activating enzyme e1, putative (Leishmania donovani (strain BPK282A1)) (UniProt E9BSI1); assay: Leishmania donovani Ubiquitin Activating Enzyme (LdE1); assay type: functional; conditions: 30 µM
T1 sequence (whole entry): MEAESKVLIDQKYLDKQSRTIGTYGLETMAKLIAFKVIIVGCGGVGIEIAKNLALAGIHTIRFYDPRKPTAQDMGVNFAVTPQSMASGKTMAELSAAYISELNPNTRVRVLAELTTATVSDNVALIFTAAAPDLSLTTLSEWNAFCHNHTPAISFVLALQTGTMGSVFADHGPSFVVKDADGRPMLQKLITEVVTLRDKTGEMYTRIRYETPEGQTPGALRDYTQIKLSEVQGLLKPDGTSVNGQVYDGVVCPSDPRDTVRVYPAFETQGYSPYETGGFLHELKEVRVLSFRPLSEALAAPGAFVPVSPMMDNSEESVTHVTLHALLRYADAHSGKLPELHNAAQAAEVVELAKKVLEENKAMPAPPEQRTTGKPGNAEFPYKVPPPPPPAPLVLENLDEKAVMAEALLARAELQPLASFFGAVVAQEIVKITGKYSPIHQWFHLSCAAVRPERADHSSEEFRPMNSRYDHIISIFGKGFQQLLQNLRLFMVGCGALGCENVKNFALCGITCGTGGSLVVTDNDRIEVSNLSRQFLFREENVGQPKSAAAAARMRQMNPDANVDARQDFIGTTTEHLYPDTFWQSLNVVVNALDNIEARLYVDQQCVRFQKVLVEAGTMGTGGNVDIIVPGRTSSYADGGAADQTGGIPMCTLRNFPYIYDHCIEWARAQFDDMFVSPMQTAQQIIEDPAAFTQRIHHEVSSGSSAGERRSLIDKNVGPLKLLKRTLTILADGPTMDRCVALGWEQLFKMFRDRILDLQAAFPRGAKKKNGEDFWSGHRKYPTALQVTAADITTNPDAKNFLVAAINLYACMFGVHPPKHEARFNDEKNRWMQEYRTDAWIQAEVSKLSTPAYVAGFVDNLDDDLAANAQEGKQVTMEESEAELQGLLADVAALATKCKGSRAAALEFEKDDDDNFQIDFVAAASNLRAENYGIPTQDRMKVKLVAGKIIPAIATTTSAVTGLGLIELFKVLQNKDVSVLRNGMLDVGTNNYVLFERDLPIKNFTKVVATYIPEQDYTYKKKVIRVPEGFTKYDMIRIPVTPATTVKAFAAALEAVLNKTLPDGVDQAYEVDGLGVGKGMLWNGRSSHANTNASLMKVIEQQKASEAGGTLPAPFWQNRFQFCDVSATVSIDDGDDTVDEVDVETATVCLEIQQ

[3] = biological target: AMP-activated protein kinase, AMPK (Homo sapiens) (UniProt P54646+O43741+P54619+Q9UGJ0+Q9Y478+Q13131+Q9UGI9); assay: AMP-dependent Kinase enzyme assay. An in vitro enzyme assay that detects ADP turnover that is directly proportional to AMPK activity. This uses naive AMPK that is activated during the assay with MK-8722; assay type: functional; conditions: 30 µM
[4] = biological target: Sialic acid-binding Ig-like lectin 9 (Homo sapiens) (UniProt Q9Y336); assay: Hs-Siglec9 ALPHAscreen SOP 20170721; conditions: 10 µM
Sequence of Sialic acid-binding Ig-like lectin 9 (Homo sapiens) (Q9Y336 whole entry): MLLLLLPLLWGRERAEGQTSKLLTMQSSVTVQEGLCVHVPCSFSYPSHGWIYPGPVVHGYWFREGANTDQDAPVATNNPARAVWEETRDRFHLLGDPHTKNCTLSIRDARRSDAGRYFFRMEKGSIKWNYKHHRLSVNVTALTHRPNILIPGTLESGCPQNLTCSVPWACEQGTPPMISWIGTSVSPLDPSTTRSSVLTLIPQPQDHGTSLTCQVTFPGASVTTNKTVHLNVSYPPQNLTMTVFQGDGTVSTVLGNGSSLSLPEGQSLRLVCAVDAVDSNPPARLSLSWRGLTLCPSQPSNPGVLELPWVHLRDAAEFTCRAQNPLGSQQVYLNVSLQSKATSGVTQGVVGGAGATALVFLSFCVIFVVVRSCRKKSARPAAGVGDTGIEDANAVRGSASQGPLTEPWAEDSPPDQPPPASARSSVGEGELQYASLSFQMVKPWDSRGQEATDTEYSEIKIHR

Trypanosoma cruzi = assay: Trypanosoma cruzi phosphomannomutase and mannose-1-phosphate guanylyltransferase assay; assay type: functional; conditions: 10 µM
[5] = biological target: T2, Arginase-2, mitochondrial (Homo sapiens) (UniProt P78540); assay: in vitro enzyme assay to detect the production of urea directly proportional to the activity of Arginase II; assay type: functional; conditions: 33.3 µM; note: in the data most compounds retested in dose-response had high values
T2 sequence (whole entry): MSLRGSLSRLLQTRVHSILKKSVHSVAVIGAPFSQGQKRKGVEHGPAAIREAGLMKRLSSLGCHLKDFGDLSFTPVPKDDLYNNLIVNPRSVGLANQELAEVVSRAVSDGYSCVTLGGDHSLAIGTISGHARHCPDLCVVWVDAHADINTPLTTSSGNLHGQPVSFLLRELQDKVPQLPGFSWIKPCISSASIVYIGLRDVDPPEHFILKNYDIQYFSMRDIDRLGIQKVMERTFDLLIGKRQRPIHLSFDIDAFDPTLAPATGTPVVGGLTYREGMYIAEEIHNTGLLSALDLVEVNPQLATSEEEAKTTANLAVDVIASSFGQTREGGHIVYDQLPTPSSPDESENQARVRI

[6] = biological target: T3, Proteasome subunit beta (Trypanosoma cruzi) (UniProt O96673); assay: Trypanosoma cruzi proteasome chymotrypsin-like activity (TcProtChymo) assay.; note: in the data most compounds retested in dose-response had high values; assay type: functional; conditions: 9.37 µM
T3 sequence (whole entry): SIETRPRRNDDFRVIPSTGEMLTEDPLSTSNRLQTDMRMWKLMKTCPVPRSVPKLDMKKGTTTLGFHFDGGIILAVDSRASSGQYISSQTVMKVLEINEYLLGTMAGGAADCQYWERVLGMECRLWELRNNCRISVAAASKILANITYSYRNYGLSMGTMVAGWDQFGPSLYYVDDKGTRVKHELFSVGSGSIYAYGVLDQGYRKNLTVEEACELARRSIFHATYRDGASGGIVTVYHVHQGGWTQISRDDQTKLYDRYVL

Homo sapiens = species: Homo sapiens; assay: To identify inhibition of the IFN signalling (Jak-Stat) pathway via expression of an eGFP reporter gene under the control of an IFN-stimulated response element (ISRE) containing MxA promoter.; assay type: functional; conditions: 30 µM
[7] = biological target: T4, Tyrosyl-tRNA synthetase, putative (Trypanosoma cruzi (strain CL Brener)) (UniProt Q4DSP6); assay: Trypanosoma cruzi tyrosyl tRNA synthetase (TcYRS) _High Tyrosine SOP; assay type: functional; conditions: 30 µM; note: in the data most compounds retested in dose-response had high values
T4 sequence (whole entry): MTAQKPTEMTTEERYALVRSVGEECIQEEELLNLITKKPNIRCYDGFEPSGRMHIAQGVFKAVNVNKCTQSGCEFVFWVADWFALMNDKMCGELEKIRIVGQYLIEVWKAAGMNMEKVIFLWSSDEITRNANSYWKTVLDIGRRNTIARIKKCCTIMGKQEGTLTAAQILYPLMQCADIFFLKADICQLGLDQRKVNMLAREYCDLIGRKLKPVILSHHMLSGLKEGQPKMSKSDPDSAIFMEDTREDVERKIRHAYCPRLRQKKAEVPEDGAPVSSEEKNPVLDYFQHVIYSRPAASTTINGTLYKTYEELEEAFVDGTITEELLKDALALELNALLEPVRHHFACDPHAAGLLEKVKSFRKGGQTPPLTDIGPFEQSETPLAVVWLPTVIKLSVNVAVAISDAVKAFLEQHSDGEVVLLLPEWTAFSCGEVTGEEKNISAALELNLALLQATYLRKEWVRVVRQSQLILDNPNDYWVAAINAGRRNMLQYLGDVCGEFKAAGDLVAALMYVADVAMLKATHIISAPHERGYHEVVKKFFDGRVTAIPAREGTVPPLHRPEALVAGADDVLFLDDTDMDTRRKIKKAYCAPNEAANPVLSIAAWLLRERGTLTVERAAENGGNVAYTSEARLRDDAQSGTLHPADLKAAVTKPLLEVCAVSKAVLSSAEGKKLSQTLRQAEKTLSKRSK

[8] = biological target: T4, Tyrosyl-tRNA synthetase, putative (Trypanosoma cruzi (strain CL Brener)); assay: Trypanosoma cruzi tyrosyl tRNA synthetase (TcYRS) SOP; assay type: functional; conditions: 30 µM
[9] = biological target: Chromo domain-containing protein 1 (Saccharomyces cerevisiae (strain ATCC 204508 / S288c) (Baker's yeast)) (UniProt P32657); assay: ScCHD-1 Enzyme Inhibition Assay; assay type: functional; conditions: 30 µM; note: in the data most compounds retested in dose-response had high values
Sequence of Chromo domain-containing protein 1 (Saccharomyces cerevisiae (strain ATCC 204508 / S288c) (Baker's yeast)) (P32657 whole entry, the tested form may be a part): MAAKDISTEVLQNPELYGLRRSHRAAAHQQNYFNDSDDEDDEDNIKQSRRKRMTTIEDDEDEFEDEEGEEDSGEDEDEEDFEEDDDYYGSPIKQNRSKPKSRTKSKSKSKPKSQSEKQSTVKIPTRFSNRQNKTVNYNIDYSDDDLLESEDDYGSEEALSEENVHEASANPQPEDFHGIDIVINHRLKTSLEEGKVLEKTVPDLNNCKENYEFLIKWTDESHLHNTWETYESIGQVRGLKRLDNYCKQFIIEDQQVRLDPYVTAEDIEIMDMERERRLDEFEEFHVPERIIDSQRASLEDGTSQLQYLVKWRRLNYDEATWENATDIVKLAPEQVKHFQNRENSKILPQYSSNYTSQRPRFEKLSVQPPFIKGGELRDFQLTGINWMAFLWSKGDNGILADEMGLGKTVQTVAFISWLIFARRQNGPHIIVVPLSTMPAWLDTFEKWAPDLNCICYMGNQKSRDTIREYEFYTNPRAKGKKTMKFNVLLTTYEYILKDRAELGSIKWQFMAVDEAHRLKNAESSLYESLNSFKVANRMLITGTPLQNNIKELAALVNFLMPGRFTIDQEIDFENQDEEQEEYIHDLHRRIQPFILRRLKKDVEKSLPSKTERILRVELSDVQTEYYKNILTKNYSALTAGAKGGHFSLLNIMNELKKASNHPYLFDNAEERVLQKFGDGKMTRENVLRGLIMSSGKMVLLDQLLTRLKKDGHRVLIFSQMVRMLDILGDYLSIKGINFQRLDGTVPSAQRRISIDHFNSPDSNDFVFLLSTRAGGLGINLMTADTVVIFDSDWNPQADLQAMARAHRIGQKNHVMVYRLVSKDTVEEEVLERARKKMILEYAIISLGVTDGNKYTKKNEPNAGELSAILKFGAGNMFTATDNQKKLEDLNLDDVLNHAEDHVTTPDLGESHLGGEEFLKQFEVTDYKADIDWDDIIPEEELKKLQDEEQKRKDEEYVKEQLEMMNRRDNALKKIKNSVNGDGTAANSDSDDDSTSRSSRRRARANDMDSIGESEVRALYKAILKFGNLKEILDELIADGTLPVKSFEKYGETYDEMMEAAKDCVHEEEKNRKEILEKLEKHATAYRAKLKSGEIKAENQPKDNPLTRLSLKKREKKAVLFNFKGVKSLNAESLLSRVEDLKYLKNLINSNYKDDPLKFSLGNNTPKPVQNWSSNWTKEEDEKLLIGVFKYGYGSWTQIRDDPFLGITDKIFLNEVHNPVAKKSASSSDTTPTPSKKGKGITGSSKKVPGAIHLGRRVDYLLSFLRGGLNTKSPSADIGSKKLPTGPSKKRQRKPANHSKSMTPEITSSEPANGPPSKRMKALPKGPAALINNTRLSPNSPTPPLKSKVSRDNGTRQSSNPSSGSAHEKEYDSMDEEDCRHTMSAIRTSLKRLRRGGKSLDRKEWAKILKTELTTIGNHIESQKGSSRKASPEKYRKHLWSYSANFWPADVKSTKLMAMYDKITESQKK

Cc1cc(C)n(C2CCCN(C(=O)c3cc(C4CC4)on3)C2)n1 (stereo not drawn)
Percent Effect [1]: -4.93% | Percent Effect [2]: 5.2% | Percent Effect [3]: -0.0913% | Percent Effect [4]: -0.636% | Percent Effect (Trypanosoma cruzi): 4.41% | Percent Effect [5]: -1.05% | Percent Effect [6]: 13.8% | Percent Effect (Homo sapiens): -1.26% | Percent Effect [7]: 1.91% | Percent Effect [8]: 9.41% | Percent Effect [9]: -18.6%

CS(=O)(=O)CCC(=O)N1CCC2(CCCN(C3CCOCC3)C2=O)C1 (stereo not drawn)
Percent Effect [1]: 0.12% | Percent Effect [2]: 8.22% | Percent Effect [3]: -3.26% | Percent Effect [4]: 6.39% | Percent Effect (Trypanosoma cruzi): 1.19% | Percent Effect [5]: -3.19% | Percent Effect [6]: 12.6% | Percent Effect (Homo sapiens): -2.62% | Percent Effect [7]: 6.25% | Percent Effect [8]: 13.6% | Percent Effect [9]: -3.06%

CC(C)c1nc(C2CCCN(C(=O)c3ccc4nccn4c3)C2)no1 (stereo not drawn)
Percent Effect [1]: -2.08% | Percent Effect [2]: 10.4% | Percent Effect [3]: 2.88% | Percent Effect [4]: 12.4% | Percent Effect (Trypanosoma cruzi): -1.47% | Percent Effect [5]: 1.47% | Percent Effect [6]: 3.15% | Percent Effect (Homo sapiens): -11.3% | Percent Effect [7]: 1.91% | Percent Effect [8]: 7.06% | Percent Effect [9]: -11.9%

NC(=O)C1CCN(C(=O)c2cccc(CN3CCOCC3)c2)CC1
Percent Effect [1]: -0.727% | Percent Effect [2]: 6.94% | Percent Effect [3]: 4.41% | Percent Effect [4]: 25.6% | Percent Effect (Trypanosoma cruzi): 4.57% | Percent Effect [5]: 2.21% | Percent Effect [6]: 0.702% | Percent Effect (Homo sapiens): -3.07% | Percent Effect [7]: 1.05% | Percent Effect [8]: 0% | Percent Effect [9]: 79%

c1cncc(-c2ccc3c(c2)C2(CC3)CCN(c3nncs3)CC2)c1
Percent Effect [1]: -0.421% | Percent Effect [2]: 0% | Percent Effect [3]: 3.46% | Percent Effect [4]: 8.96% | Percent Effect (Trypanosoma cruzi): 5.56% | Percent Effect [5]: 1.6% | Percent Effect [6]: 14.5% | Percent Effect (Homo sapiens): 47.4% | Percent Effect [7]: 14.6% | Percent Effect [8]: 8.64% | Percent Effect [9]: 2.02%

Cn1cc(C(=O)NC2CCN(C(=O)NCC3CCSCC3)CC2)cn1
Percent Effect [1]: -7.28% | Percent Effect [2]: 6.33% | Percent Effect [3]: 11.5% | Percent Effect [4]: 2.29% | Percent Effect (Trypanosoma cruzi): -2.15% | Percent Effect [5]: 2.37% | Percent Effect [6]: 8.75% | Percent Effect (Homo sapiens): 24.4% | Percent Effect [7]: 11.5% | Percent Effect [8]: 15.2% | Percent Effect [9]: 1.7%

CCn1ncc2c1CCCC2NCC1=Cc2ccccc2OC1 (stereo not drawn)
Percent Effect [1]: -4.51% | Percent Effect [2]: 3.8% | Percent Effect [3]: 4.34% | Percent Effect [4]: 0.918% | Percent Effect (Trypanosoma cruzi): 1.95% | Percent Effect [5]: -7.1% | Percent Effect [6]: 10.1% | Percent Effect (Homo sapiens): 13.4% | Percent Effect [7]: 4.17% | Percent Effect [8]: 7.59% | Percent Effect [9]: -2%

c1cc(C2CCCN2Cc2nnnn2C2CC2)cs1 (stereo not drawn)
Percent Effect [1]: -2.2% | Percent Effect [2]: 4.17% | Percent Effect [3]: -9.7% | Percent Effect [4]: -8.8% | Percent Effect (Trypanosoma cruzi): -4.18% | Percent Effect [5]: 0% | Percent Effect [6]: 21.2% | Percent Effect (Homo sapiens): 0.525% | Percent Effect [7]: 6.32% | Percent Effect [8]: 10.3% | Percent Effect [9]: 2.21%
